From PubChem BioAssay
AmpC no deterg: inhibitors of E. coli AmpC beta-lactamase without detergent; hit rate 0.52% among 330,000; AmpC nitrocefin hydrolysis, absorbance 480 nm, 0.0001% Triton; Potency, µM (highest dose often 57.1 µM), without a hit: at the top dose activity change, negative = inhibition, actives largely listed as inhibitors; P00811; AID 485341;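 note: plate controls were no compound for no effect and no enzyme for full effect; nearly all actives have a fitted effect of over 20% in size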
Target sequence (P00811 whole entry, looked up): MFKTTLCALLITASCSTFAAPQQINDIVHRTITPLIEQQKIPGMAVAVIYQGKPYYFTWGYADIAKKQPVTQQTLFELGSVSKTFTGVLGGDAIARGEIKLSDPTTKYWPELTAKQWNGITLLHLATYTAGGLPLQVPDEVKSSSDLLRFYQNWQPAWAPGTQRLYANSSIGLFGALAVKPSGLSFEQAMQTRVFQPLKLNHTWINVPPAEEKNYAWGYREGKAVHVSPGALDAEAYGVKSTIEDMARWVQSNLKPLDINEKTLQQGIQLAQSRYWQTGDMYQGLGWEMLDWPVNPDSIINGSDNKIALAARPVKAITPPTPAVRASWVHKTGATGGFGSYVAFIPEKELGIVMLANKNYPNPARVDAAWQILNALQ
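20 mM phosphate pH 7.0 + 0.01% (detergent screen) or 0.0001% Triton X-100; 5.3 nM AmpC reagent; cpd preinc 15 min RT; nitrocefin (800 uM stock) to start; A480 q20 s × 4 min; Activity was normalised to no-enzyme and no-compound control wells.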
AmpC inh detg: inhibitors of E. coli AmpC beta-lactamase with detergent | Potency, µM (titrated, usually from 114 µM), without a hit: at the top dose activity change, negative = inhibition, most hits filed as inhibitors | AID 485294 | AmpC hydrolysis of nitrocefin, absorbance 480 nm, 0.01% Triton | P00811 | hit rate 0.041% among 370,000;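 note: 0% = no-compound wells and -100% = no-enzyme wells; nearly all actives have a fitted effect of over 25% in size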
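AmpC (5.3 nM in the dispensed reagent) in 20 mM phosphate pH 7.0 with 0.01% (detergent screen) or 0.0001% Triton X-100 was preincubated with compounds for 15 min at room temperature. Nitrocefin was then added from an 800 uM solution, and hydrolysis was followed at 480 nm.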
Sm TGR block: blocks Schistosoma mansoni thioredoxin glutathione reductase; hit rate 3% among 360,000; AID 485364; purified TGR, DTNB reduction, TNB absorbance 405 nm; Potency, µM (titrated, usually from 114 µM), for the others: at the top dose activity change, negative = inhibition, hits mostly inhibitors; note: nearly all actives have a fitted effect of over 60% in size
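First, TGR (20 nM dispensed) and NADPH were mixed with compound. Second, a 15 min room-temperature incubation followed. Third, further NADPH and then DTNB were added to start the reaction. Finally, TNB absorbance was monitored kinetically.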
Numbers without * were called inactive; ? = inconclusive; / = no result shown; [ ] = remark or other dose. This is a sample that favours compounds with a hit; in the whole collection about 3.3% have one here. Calls come from the whole dose curve; as a rule, active = well fitted curve in the direction sought with a large enough effect; inconclusive = small, poorly fitted or top-dose-only effect, or another doubt; inactive = no such curve, though single readings can be large; an effect the other way counts as inactive or inconclusive. Unless noted, % is set by controls: 0 for no effect and ±100 for the full control effect; potency is the fitted concentration of half-maximal effect.

SMILES	AmpC no deterg	AmpC inh detg	Sm TGR block
O=C(Nc1ccc2c(c1)OCO2)c1ccccc1	11%	-6%	2%
CCC(C)(C)n1nnnc1C(c1ccccc1)N1CCN(C2CCCC2)CC1 (configuration not stated)	-15%	-3%	-7%
O=C(/C=C/c1ccco1)N1CCC(Cc2ccccc2)CC1	1%	-2%	20µM*
COC(=O)C1Cc2c([nH]c3ccccc23)CN1 (configuration not stated)	-15%	-12%	?
COc1ccc(CCNC(=O)c2ccc3c(c2)CCN3S(=O)(=O)c2ccc(C)cc2)cc1	/	2%	-1%
CN(C)S(=O)(=O)c1cccc(NC(=S)N2CCc3ccccc32)c1	-30%	?	?
CSc1nsc(SCc2cnc(C)nc2N)n1	-19%	?	40µM*
CN(C)CCN(Cc1ccco1)C(=O)c1cc2c(s1)-c1ccccc1OC2	/	20%	-5%
O=C1CSC(=S)N1/N=C/c1cc(Br)ccc1O	-48%	-5%	7.9µM*
CCCN1CCc2c(sc(NC(=O)CCS(=O)(=O)c3ccccc3)c2C(=O)OC)C1	55%	1%	22µM*
COc1cc(-c2nc(Cn3nnc(C(=O)Nc4ccc(C)cc4C)c3C)c(C)o2)cc(OC)c1OC	/	22%	10%
O=C(CCOc1ccccc1)N(Cc1cccnc1)c1nc2c(F)cc(F)cc2s1	/	6%	5.6µM*
Cc1nn(-c2ccc(F)cc2)c(-n2cccc2)c1C(=O)NCCCN1CCN(c2cccc(Cl)c2)CC1	/	-2%	-2%
Cc1cccn2c(=O)c(/C=C(\C#N)C(N)=O)c(N3CCN(c4ccccc4)CC3)nc12	36%	-3%	-9%
CC1(C)CC(=O)C(c2c[nH]c3ccccc23)C(=O)C1	-50%	-9%	20µM*
CCS(=O)(=O)c1ncc(Cl)c(C(=O)N(Cc2ccccc2)Cc2ccco2)n1	/	-2%	8.9µM*
O=C(CCl)Nc1cn(-c2ccccc2)nc1-c1ccc(F)cc1	-10%	-5%	32µM*
O=C(Nc1cccc(F)c1)c1ccc2oc(=O)n(Cc3ccccc3)c2c1	/	-6%	-2%
Cc1ccc(C(=O)C(NC(=O)c2ccco2)Nc2sc3c(c2C(N)=O)CCCC3)cc1 (configuration not stated)	-19%	-5%	28µM*
Cc1cc(C)c(C(=O)/C=C/c2cccc3ccccc23)c(=O)[nH]1	-31%	-10%	-14%
COc1cc(OC)c(NC(=O)C(CC(C)C)N2Cc3ccccc3C2=O)cc1Cl (configuration not stated)	/	-4%	-1%
COc1ccc(C(=O)CN2CCN(c3cc(C)nc4ccccc34)CC2)cc1	11%	-7%	20µM*
Cc1ccccc1OCC(=O)N(Cc1ccc(N(C)C)cc1)CC1CCCO1 (configuration not stated)	/	-4%	0%
COC(=O)N1CC(c2ccccc2)CC1=O (configuration not stated)	-12%	?	0%
Cc1ccc(CCNC(=O)C2CCN(S(=O)(=O)c3c(C)nn(C)c3C)CC2)cc1	2.5µM*	?	-24%
SMILES	AmpC no deterg	AmpC inh detg	Sm TGR block
COc1cccc(C2C(C#N)=C(N)Oc3cc(C)n(Cc4ccccn4)c(=O)c32)c1OC (configuration not stated)	2%	?	-16%
O=C(/C=C/c1ccccc1)N/C(=C\c1ccco1)C(=O)NCCO	-25%	2%	-28%
O=[N+]([O-])c1ccc(N2CCN(c3ccccc3O)CC2)c(Cl)c1	-32%	-1%	1%
CCOc1cc(C2C3=C(CCCC3=O)N(C)C3=C2C(=O)CCC3)cc(Cl)c1O	-13%	-15%	35µM*
Cc1cccc(C)c1NC(=O)Cn1c(=O)n(Cc2ccco2)c(=O)c2ccc(C(=O)NC3CCCC3)cc21	/	1%	8%
Nc1c(C(=O)Nc2ccc(OC(F)(F)F)cc2)nnn1Cc1ccccc1	/	-3%	-5%
COc1cc(NC(=O)c2c(C)oc3ncnc(N4CCCCC4)c23)cc(OC)c1	/	10%	2%
C=C1C(=O)O[C@H]2[C@H]1[C@H](OC(=O)CC(=O)O[C@@H]1C[C@@H](C)[C@@H]3C=CC(=O)[C@@]3(C)[C@H]3OC(=O)C(=C)[C@H]13)C[C@@H](C)[C@H]1C=CC(=O)[C@]12C	99%	-6%	8.9µM*
CCC(C(=O)NC1CCC(C)CC1)n1nc(C)c2sc3ccccc3c2c1=O (configuration not stated)	/	22%	-1%
Cc1ccc(NC(=O)NCc2ccc3[nH]c(C)cc3c2)cc1	-44%	-2%	-14%
CC(C)CN(C(=O)C1=NN(c2ccccc2)C(=O)CC1)c1c(N)n(Cc2ccccc2)c(=O)[nH]c1=O	-21%	0%	-24%
COCCOC(=O)c1c(C)n(S(=O)(=O)c2ccc(C)cc2)c2ccc(NS(=O)(=O)c3ccc(C)cc3)cc12	/	11%	-3%
CCCN(c1ccccc1F)S(=O)(=O)c1ccc2c(c1)C(C)(C)C(=O)N2C	/	-6%	0%
CC(=O)n1cc(CO)c2ccccc21	-16%	-8%	-14%
COc1cccc(N2C(=O)CC(N3CCC(C(N)=O)(N4CCCCC4)CC3)C2=O)c1 (configuration not stated)	-28%	3%	18µM*
Oc1ccc2ccccc2c1/C=N/Nc1ccccc1	-59%	?	50µM*
CCOC(=O)C1CCN(C(=O)c2ccc(NC(=O)c3nsc4ccccc34)cc2)CC1	/	-8%	-2%
CCCS(=O)(=O)c1nc(S(=O)(=O)c2ccc(C)cc2)c(NCCCOC(C)C)s1	/	-1%	-11%
CC(C)CNS(=O)(=O)c1ccc(CCC(=O)NCc2ccco2)cc1	-26%	-1%	45µM*
CCCCn1nnc(NC(=O)c2ccc(-c3cccc(Cl)c3)o2)n1	-2%	-15%	25µM*
O=[N+]([O-])c1cccc(NC(=S)N2CCOCC2)c1	-18%	-5%	4%
O=[N+]([O-])c1cc(-c2nc(-c3ccccc3)no2)ccc1NCc1cccnc1	/	-4%	-8%
Cc1cc(C)cc(Nc2ncc3c(n2)CC(c2ccco2)CC3=O)c1 (configuration not stated)	-12%	0%	50µM*
COC(=O)c1scc(-c2ccc(C)cc2)c1S(=O)(=O)N1CCN(c2cccc(Cl)c2)CC1	/	27%	-8%
CCn1c(CCNC(=O)c2ccc(F)cc2)nc2ccccc21	-2%	-8%	0%
SMILES	AmpC no deterg	AmpC inh detg	Sm TGR block
Cc1cc([N+](=O)[O-])c2ccccc2[n+]1[O-]	-10%	6%	13µM*
O=C(COc1ccc(S(=O)(=O)N2CCOCC2)cc1)N1CCOCC1	-12%	1%	0%
CCN(CC)c1cc(C)c2cc(NC(=O)/C=C/c3cc(OC)c(OC)c(OC)c3)ccc2n1	/	-7%	-15%
Cc1sc2c(c1C)C(O)=C(C(=O)Nc1ccccc1)S(=O)(=O)N2C	-30%	-6%	3.5µM*
CCCN1C(=O)C(Cc2nc3ccccc3c(=O)n2CC)c2cc(Br)ccc21 (configuration not stated)	/	21%	7%
COC(=O)c1ccc([C@@H]2Nc3c(OC)ccc(C)c3[C@@H]3C=CC[C@@H]32)cc1	/	3%	3.2µM*
